Data published in the supplement of paper PMC10849652.
About 8,800 targets were measured; listed, in parts, are those with a hit and a random draw of the rest. About 0.5% of all pairs of compound and target were hits.

Legend:
Assay in all cases: log2 fold change, soluble protein after heating vs DMSO (PISA); higher = thermal stabilisation; K562 lysate, 10 uM; active = over 0.2 and 3.5 SD of the protein, either way, in both replicates (recomputed)
[1] = compound: NCC(=O)Nc1ccc(-n2nc(C(F)(F)F)cc2-c2ccc3c(ccc4ccccc43)c2)cc1
Method in brief: (§1)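 Following dounce homogenisation of K562 pellets in PBS pH 7.4 with 1 mM MgCl2, crude extract at 1 mg/mL protein was incubated for 30 min with 10 μM compound. Aliquots were then heated for 3 min over 48°C-58°C and pooled, NP-40 was added to 0.5% at 4°C, and soluble protein was recovered as the supernatant at 21,000xg for 90 min. Channel-sum-equalised TMTpro 16plex LC-MS/MS quantified this protein. Each value, from duplicates, is a log-two fold change in thermal stability relative to solvent controls.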

vorinostat = compound: O=C(CCCCCCC(=O)Nc1ccccc1)NO [vorinostat]
Method in brief: as §1

silmitasertib = compound: O=C(O)c1ccc2c(c1)nc(Nc1cccc(Cl)c1)c1ccncc12 [silmitasertib]
Method in brief: as §1

[2] = compound: O=C1NC(=O)C(c2cnc3ccccn23)=C1c1cn2c3c(cc(F)cc13)CN(C(=O)N1CCCCC1)CC2
Method in brief: as §1

entospletinib = compound: c1cn2cc(-c3ccc4cn[nH]c4c3)nc(Nc3ccc(N4CCOCC4)cc3)c2n1 [entospletinib]
Method in brief: as §1

Measured: log2 fold change

CLUH (UniProt O75153)
active: vorinostat 0.404
inactive: [1] -0.011 | silmitasertib 0.071 | [2] 0.033 | entospletinib 0.01

CNTN4 (UniProt Q8IWV2)
inactive: [1] 0.173 | vorinostat -0.026 | silmitasertib -0.09 | [2] 0.274 | entospletinib 0.06

CXXC1 isoform 2 (UniProt Q9P0U4)
inactive: [1] -0.008 | vorinostat -0.18 | silmitasertib 0.08 | [2] 0.027 | entospletinib -0.033

CNOT4 isoform 9 (UniProt O95628)
inactive: [1] 0.036 | vorinostat 0.098 | silmitasertib 0.044 | [2] -0.031 | entospletinib 0.009

CSDE1 isoform 4 (UniProt O75534)
active: vorinostat -0.33
inactive: [1] -0.004 | silmitasertib 0.015 | [2] -0.009 | entospletinib 0.04

CORO7 (UniProt P57737)
inactive: [1] -0.053 | vorinostat -0.019 | silmitasertib -0.017 | [2] 0.019 | entospletinib -0.045

DIAPH1 (UniProt O60610)
inactive: [1] 0.013 | vorinostat -0.014 | silmitasertib 0.009 | [2] -0.02 | entospletinib -0.003

DCUN1D4 isoform 3 (UniProt Q92564)
inactive: [1] 0.066 | vorinostat 0.128 | silmitasertib -0.031 | [2] -0.121 | entospletinib -0.096

DDX54 isoform 2 (UniProt Q8TDD1)
inactive: [1] 0.131 | vorinostat 0.066 | silmitasertib -0.006 | [2] -0.008 | entospletinib -0.009

DICER1 (UniProt Q9UPY3)
active: vorinostat -0.58
inactive: [1] 0.022 | silmitasertib 0.042 | [2] 0.001 | entospletinib -0.004

DOCK10 (UniProt Q96BY6)
Chain of UniProt Q96BY6 (Q96BY6 whole entry, looked up): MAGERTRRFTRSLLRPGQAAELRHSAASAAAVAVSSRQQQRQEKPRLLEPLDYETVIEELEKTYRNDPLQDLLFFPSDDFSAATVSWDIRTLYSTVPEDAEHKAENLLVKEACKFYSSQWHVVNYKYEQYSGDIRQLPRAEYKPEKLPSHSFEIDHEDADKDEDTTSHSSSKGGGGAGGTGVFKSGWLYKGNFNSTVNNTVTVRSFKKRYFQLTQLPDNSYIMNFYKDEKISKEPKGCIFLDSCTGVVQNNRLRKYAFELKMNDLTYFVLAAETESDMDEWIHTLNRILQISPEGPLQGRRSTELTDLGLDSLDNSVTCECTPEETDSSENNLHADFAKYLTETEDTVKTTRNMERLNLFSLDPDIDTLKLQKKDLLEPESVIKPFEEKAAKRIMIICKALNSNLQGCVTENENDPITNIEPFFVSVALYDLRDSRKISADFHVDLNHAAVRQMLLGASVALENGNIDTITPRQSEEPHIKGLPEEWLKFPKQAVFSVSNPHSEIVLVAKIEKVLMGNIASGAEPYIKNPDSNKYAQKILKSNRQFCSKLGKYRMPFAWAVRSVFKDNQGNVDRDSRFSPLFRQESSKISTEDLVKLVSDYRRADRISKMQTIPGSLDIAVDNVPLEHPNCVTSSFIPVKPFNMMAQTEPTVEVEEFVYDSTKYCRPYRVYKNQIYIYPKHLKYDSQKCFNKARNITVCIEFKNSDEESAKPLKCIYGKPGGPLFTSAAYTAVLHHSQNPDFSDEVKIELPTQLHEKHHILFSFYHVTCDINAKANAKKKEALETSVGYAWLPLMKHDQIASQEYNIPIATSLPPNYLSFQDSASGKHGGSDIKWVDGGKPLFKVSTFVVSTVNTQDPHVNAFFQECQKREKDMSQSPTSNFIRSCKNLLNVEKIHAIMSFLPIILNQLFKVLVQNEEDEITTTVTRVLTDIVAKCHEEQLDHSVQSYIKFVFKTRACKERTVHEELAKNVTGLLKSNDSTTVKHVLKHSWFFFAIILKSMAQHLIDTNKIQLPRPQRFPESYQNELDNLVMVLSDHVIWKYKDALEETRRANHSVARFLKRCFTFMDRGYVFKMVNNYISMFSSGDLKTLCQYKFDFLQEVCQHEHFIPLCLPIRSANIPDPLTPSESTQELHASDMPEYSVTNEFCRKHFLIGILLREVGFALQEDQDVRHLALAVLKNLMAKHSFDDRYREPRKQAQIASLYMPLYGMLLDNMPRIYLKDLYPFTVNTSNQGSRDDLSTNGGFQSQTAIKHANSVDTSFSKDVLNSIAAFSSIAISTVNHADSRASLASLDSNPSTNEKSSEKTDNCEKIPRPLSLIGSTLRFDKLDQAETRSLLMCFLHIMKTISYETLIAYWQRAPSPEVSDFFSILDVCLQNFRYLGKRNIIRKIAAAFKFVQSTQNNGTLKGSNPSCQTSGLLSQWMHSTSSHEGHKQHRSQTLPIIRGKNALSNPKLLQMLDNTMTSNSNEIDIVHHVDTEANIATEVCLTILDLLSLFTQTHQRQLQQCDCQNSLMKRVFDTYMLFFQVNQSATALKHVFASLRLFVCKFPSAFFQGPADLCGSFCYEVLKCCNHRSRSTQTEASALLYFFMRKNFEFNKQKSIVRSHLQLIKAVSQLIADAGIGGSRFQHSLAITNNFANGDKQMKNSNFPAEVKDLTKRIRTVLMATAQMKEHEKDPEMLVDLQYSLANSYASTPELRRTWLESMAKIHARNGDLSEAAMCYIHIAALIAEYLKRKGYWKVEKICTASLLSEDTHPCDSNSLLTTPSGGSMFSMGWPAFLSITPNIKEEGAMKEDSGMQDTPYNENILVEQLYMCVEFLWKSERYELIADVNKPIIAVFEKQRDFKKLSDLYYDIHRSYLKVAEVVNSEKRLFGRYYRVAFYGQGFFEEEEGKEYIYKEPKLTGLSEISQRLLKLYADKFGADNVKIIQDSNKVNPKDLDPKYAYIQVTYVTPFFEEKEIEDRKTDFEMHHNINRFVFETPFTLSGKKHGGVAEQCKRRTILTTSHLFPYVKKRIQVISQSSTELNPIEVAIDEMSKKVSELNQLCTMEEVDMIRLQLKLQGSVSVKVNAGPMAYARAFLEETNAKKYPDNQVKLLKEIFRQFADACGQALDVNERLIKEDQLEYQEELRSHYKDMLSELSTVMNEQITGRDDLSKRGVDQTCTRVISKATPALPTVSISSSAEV
inactive: [1] 0 | vorinostat -0.07 | silmitasertib 0.143 | [2] -0.064 | entospletinib 0.023

CMBL (UniProt Q96DG6)
Chain of UniProt Q96DG6 (Q96DG6 whole entry, looked up): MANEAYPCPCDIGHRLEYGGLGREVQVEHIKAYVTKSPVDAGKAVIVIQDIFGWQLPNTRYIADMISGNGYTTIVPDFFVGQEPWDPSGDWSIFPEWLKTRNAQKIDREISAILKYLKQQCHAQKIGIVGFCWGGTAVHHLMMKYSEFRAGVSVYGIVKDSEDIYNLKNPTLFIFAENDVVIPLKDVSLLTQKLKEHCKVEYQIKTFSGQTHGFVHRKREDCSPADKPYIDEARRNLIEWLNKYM
inactive: [1] -0.065 | vorinostat 0.09 | silmitasertib 0.042 | [2] 0.071 | entospletinib 0.037

COG2 (UniProt Q14746)
active: vorinostat -0.315
inactive: [1] -0.031 | silmitasertib 0.055 | [2] 0.061 | entospletinib 0.058

DNAJC24 (UniProt Q6P3W2)
Chain of UniProt Q6P3W2 (Q6P3W2 whole entry, looked up): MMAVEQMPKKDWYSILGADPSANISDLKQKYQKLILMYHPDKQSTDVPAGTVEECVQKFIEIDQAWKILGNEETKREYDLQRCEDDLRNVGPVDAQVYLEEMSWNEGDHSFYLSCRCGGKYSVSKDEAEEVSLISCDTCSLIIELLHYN
inactive: [1] -0.159 | vorinostat 0.053 | silmitasertib -0.017 | [2] -0.014 | entospletinib -0.046

DALRD3 (UniProt Q5D0E6)
inactive: [1] -0.17 | silmitasertib 0.074 | entospletinib -0.046
active: vorinostat -0.895

DHRS13 (UniProt Q6UX07)
Chain of UniProt Q6UX07 (Q6UX07 whole entry, looked up): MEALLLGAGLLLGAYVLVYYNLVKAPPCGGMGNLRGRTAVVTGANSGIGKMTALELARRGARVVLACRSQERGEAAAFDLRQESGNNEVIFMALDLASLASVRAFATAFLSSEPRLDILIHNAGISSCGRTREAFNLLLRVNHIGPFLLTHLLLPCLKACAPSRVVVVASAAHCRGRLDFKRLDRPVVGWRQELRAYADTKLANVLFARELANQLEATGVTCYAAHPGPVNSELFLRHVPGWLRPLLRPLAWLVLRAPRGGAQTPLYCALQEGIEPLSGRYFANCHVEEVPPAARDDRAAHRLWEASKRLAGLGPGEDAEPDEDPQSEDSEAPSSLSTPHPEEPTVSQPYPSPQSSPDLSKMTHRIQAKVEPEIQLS
inactive: silmitasertib 0.059 | [2] -0.001
active: vorinostat 1.11

DDX4 (UniProt Q9NQI0)
inactive: [1] 0.019 | vorinostat -0.213 | silmitasertib 0.101 | entospletinib 0.011

CLASP1 (UniProt Q7Z460)
active: vorinostat -0.317
inactive: [1] 0.018 | silmitasertib -0.015 | [2] -0.022 | entospletinib 0.029

CPLX1 (UniProt O14810)
inactive: [1] 0 | entospletinib 0.119

DDR1 isoform 5 (UniProt Q08345)
inactive: [2] -0.026 | entospletinib -0.153

COG6 (UniProt Q9Y2V7)
inactive: [1] 0.021 | silmitasertib 0.072 | [2] 0.09 | entospletinib 0.026
active: vorinostat -0.254

CSAD isoform 3 (UniProt Q9Y600)
inactive: vorinostat 0.031 | silmitasertib 0.075 | [2] 0.039

CLIP1 isoform 2 (UniProt P30622)
inactive: vorinostat 0.167 | silmitasertib -0.035 | [2] 0.002 | entospletinib -0.151

CSNK2A2 (UniProt P19784)
active: silmitasertib 0.879
inactive: [1] 0.383 | vorinostat -0.105 | [2] -0.008 | entospletinib 0.466

CLASP2 (UniProt O75122)
inactive: [1] 0.052 | [2] 0.194 | entospletinib -0.073

CHMP4A (UniProt H0YIN6)
inactive: [2] 0.287

CSRP2 (UniProt Q16527)
inactive: [2] 0.016 | entospletinib -0.132

CSDE1 isoform 3 (UniProt O75534)
inactive: [2] -0.1

CSNK1D (UniProt P48730)
inactive: [1] 0.002 | [2] -0.002 | entospletinib -0.076

DESI2 (UniProt Q9BSY9)
inactive: [1] 0.155 | entospletinib 0.116

COX20 isoform 2 (UniProt Q5RI15)
Chain of UniProt Q5RI15 (Q5RI15 whole entry, looked up): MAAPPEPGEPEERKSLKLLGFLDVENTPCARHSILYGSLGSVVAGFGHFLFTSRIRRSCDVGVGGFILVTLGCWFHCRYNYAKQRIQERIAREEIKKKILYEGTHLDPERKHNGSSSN
inactive: [1] -0.016 | vorinostat -0.079 | silmitasertib 0.011 | [2] -0.037 | entospletinib 0.026

CORO7 isoform 3 (UniProt P57737)
inactive: [1] -0.045 | vorinostat -0.176 | silmitasertib 0.042 | [2] 0.004 | entospletinib 0.005

CHMP4A isoform 2 (UniProt Q9BY43)
Chain of UniProt Q9BY43 (Q9BY43 whole entry, looked up): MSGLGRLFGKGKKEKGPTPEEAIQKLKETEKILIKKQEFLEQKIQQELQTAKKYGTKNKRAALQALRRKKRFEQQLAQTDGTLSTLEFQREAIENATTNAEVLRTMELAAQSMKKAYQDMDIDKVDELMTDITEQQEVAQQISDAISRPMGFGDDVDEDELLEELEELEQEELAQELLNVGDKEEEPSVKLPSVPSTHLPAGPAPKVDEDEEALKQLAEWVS
inactive: [1] 0.011 | vorinostat 0.1 | silmitasertib -0.027 | [2] -0.051 | entospletinib 0.019

CNK3/IPCEF1 isoform 2 (UniProt G9CGD6)
Chain of UniProt G9CGD6 (G9CGD6 whole entry, looked up): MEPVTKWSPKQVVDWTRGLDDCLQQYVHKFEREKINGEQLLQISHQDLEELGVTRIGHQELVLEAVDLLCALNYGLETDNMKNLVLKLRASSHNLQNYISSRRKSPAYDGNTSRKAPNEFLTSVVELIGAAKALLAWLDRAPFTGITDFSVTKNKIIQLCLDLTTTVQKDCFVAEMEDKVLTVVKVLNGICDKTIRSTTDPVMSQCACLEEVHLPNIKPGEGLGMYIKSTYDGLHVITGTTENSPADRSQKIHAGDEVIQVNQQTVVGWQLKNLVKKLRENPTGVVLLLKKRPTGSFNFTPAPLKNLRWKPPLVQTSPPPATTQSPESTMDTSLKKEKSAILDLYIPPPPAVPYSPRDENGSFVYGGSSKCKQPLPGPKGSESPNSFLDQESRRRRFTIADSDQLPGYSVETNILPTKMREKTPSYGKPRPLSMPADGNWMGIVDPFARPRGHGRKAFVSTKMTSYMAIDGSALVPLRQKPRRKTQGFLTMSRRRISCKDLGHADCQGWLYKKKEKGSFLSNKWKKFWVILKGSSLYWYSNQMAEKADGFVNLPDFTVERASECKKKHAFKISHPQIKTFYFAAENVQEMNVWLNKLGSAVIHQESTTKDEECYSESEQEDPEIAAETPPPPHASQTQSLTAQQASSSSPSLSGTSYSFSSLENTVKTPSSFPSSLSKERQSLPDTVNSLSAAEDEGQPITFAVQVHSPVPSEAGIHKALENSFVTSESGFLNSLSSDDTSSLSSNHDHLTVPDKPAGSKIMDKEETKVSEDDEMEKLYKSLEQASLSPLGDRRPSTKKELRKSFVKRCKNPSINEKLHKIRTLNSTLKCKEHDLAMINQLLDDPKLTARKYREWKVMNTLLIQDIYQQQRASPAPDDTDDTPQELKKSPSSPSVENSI
inactive: [1] -0.02 | vorinostat -0.279 | silmitasertib 0.06 | entospletinib 0.008

CXCL14 (UniProt O95715)
inactive: [1] 0.24 | entospletinib 0.033

CYP4V2 (UniProt Q6ZWL3)
Chain of UniProt Q6ZWL3 (Q6ZWL3 whole entry, looked up): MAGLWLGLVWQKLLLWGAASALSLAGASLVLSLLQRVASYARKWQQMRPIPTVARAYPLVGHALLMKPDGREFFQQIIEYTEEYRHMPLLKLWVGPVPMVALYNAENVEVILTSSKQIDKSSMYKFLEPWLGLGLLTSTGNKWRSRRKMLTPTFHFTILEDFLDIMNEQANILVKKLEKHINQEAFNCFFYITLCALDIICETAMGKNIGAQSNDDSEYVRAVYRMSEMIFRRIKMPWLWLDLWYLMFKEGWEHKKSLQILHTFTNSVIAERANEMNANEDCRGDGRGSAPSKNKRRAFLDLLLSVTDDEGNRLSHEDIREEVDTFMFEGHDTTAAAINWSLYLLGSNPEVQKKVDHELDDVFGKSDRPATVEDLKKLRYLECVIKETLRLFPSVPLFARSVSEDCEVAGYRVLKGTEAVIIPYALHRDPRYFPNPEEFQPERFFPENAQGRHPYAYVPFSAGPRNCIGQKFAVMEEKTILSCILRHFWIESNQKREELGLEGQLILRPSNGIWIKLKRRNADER
inactive: vorinostat 0.055 | silmitasertib -0.038 | [2] 0.034

CSNK2A1 (UniProt P68400)
inactive: [1] 0.15 | vorinostat 0.057 | [2] -0.046 | entospletinib 0.213

CNOT2 (UniProt F8VRS8)
inactive: vorinostat -0.056 | silmitasertib 0.152

CTNNBL1 (UniProt Q8WYA6)
inactive: [1] -0.026 | vorinostat -0.046 | silmitasertib -0.044 | [2] -0.025 | entospletinib -0.011

CINP isoform 3 (UniProt Q9BW66)
inactive: [1] 0.084 | [2] 0.043 | entospletinib 0.009

DNM2 isoform 4 (UniProt P50570)
active: vorinostat -0.826
inactive: silmitasertib 0.047 | [2] -0.014 | entospletinib -0.02

COL6A3 (UniProt P12111)
inactive: vorinostat 0.273 | silmitasertib 0.002 | [2] -0.093

COPS9 (UniProt Q8WXC6)
inactive: vorinostat 0.341 | silmitasertib -0.139

DHX32 (UniProt Q7L7V1)
inactive: [1] -0.044 | vorinostat -0.351 | silmitasertib 0.028 | [2] 0.097 | entospletinib -0.002

CRLS1 (UniProt Q9UJA2)
Chain of UniProt Q9UJA2 (Q9UJA2 whole entry, looked up): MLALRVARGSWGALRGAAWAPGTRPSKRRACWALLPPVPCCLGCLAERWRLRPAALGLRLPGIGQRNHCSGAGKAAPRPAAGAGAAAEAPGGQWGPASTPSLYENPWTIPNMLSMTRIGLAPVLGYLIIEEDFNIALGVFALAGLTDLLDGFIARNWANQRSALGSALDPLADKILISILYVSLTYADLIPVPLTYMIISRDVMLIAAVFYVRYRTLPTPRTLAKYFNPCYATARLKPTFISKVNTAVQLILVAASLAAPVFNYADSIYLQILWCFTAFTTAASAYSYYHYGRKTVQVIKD
active: vorinostat -0.572
inactive: silmitasertib 0.172 | [2] 0.036

CSNK2B (UniProt P67870)
active: silmitasertib 0.595
inactive: [1] 0.2 | vorinostat -0.016 | [2] 0.023 | entospletinib 0.241

DONSON (UniProt Q9NYP3)
inactive: silmitasertib -0.123 | [2] 0.032
active: vorinostat -0.401

CLIP1, A0A3B3ITA2
inactive: [1] 0.136 | [2] 0.068
